# Inconclusive results are not listed. The source made the active and inactive calls. Calls come from the whole dose curve; as a rule, active = well fitted curve in the direction sought with a large enough effect; inconclusive = small, poorly fitted or top-dose-only effect, or another doubt; inactive = no such curve, though single readings can be large; an effect the other way counts as inactive or inconclusive.
# Columns and labels:
# [1] = Quantitative High-Throughput drug screen in 47 multiple myeloma cell lines against the NCATS MIPE library collection: FR4_PLB cell viability assay (AID 1918924; note: nearly all actives have a fitted effect of over 35% in size; note: potency is the fitted concentration of half-maximal effect)
# Outline: (§1)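 Approved and investigational drugs from MIPE 4.0 were added by pin tool to 500 cells per well. After 48 hours at 37C, ATP-based CellTiter-Glo luminescence indicated remaining viability.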
# [2] = Quantitative High-Throughput drug screen in 47 multiple myeloma cell lines against the NCATS MIPE library collection: Delta47_JCRB cell viability assay (AID 1918925; note: nearly all actives have a fitted effect of over 45% in size; note: potency is the fitted concentration of half-maximal effect)
# Outline: (§2)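 Myeloma cells (500 per well) were exposed to MIPE 4.0 compounds by pin transfer and incubated 48 hours at 37C, 5% CO2. Viability was read as ATP by CellTiter-Glo luminescence, normalised to DMSO (100%) and media-only (0%) wells.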
# [3] = Quantitative High-Throughput drug screen in 47 multiple myeloma cell lines against the NCATS MIPE library collection: EJM_DSMZ cell viability assay (AID 1918926; note: nearly all actives have a fitted effect of over 30% in size; note: potency is the fitted concentration of half-maximal effect)
# Outline: as §2
# [4] = Quantitative High-Throughput drug screen in 47 multiple myeloma cell lines against the NCATS MIPE library collection: AMO1_DSMZ cell viability assay (AID 1918927; note: nearly all actives have a fitted effect of over 30% in size; note: potency is the fitted concentration of half-maximal effect)
# Outline: as §2
# [5] = Quantitative High-Throughput drug screen in 47 multiple myeloma cell lines against the NCATS MIPE library collection: ARP1_JJKsccF8 cell viability assay (AID 1918928; note: nearly all actives have a fitted effect of over 40% in size; note: potency is the fitted concentration of half-maximal effect)
# Outline: (§3)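 500 cells/well; MIPE 4.0 library pinned in; 48 h, 37 °C, 5% CO2; CellTiter-Glo ATP luminescence. Controls: DMSO = 100% viability, medium only = 0%.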
# [6] = Quantitative High-Throughput drug screen in 47 multiple myeloma cell lines against the NCATS MIPE library collection: ARD_JJKsccE7 cell viability assay (AID 1918929; note: potency is the fitted concentration of half-maximal effect)
# Outline: as §2
# [7] = Quantitative High-Throughput drug screen in 47 multiple myeloma cell lines against the NCATS MIPE library collection: Karpas620_DSMZ cell viability assay (AID 1918959); note: nearly all actives have a fitted effect of over 30% in size; note: potency is the fitted concentration of half-maximal effect
# Outline: as §1
# [8] = Quantitative High-Throughput drug screen in 47 multiple myeloma cell lines against the NCATS MIPE library collection: KMM1_JCRB cell viability assay (AID 1918960); note: nearly all actives have a fitted effect of over 30% in size; note: potency is the fitted concentration of half-maximal effect
# Outline: as §3
# [9] = biological target: Luciferin 4-monooxygenase (Photinus pyralis) (UniProt P08659); assay: Primary firefly luciferase (FLuc) qHTS assay for identification of artifact compounds. (AID 1845220); note: series mostly up to about 54 µM; nearly all actives have a fitted effect of over 60% in size
# Outline: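 Cell-free, 1536-well qHTS. Buffer pH 7.6 with 0.01% Tween-20 and 0.05% BSA; 10 uM D-luciferin, 10 uM ATP; 10 nM P. pyralis luciferase; luminescence after 5 min.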
# [10] = Primary fluorescence-based thiol-reactive (MSTI) qHTS assay for identification of artifact compounds. (AID 1845221); note: potency is the fitted concentration of half-maximal effect; nearly all actives have a fitted effect of over 65% in size
# Outline: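 A multi-concentration qHTS design tested compounds against 4 uM MSTI, pH 7.4 phosphate-buffered saline. Plates were protected from light for 1 h at room temperature before imaging fluorescence.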
# [11] = tested on: Nanoluciferase (engineered Oplophorus gracilirostris luciferase); assay: Primary Nanoluciferase (NLuc) qHTS assay for identification of artifact compounds. (AID 1845222); note: series mostly up to about 54 µM
# Outline: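 Compounds are pinned into diluted (1:55) conditioned medium of NLuc-expressing S16 cells and held 15 min at room temperature protected from light. Nano-Glo substrate follows, and luminescence is read 5 min later.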
# [12] = Primary redox qHTS assay for identification of artifact compounds. (AID 1845223)
# Outline: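 Redox-cycling detection via DTT (250 uM final) oxidation coupled to Amplex Red (25 uM)/HRP (250 mU/mL) in HBSS. 15 min preincubation plus 30 min after DTT, room temperature. Ex/Em 525/598 nm; 4-parameter Hill fit against DMSO and 10 uM DA3003.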
# [13] = biological target: Phospholipid hydroperoxide glutathione peroxidase GPX4 (Homo sapiens) (UniProt P36969); assay: Primary qHTS Assay for Inhibitors of Recombinant Selenoprotein Glutathione Peroxidase 4 (GPX4) (AID 1845192); note: potency is the fitted concentration of half-maximal effect; nearly all actives have a fitted effect of over 65% in size
# Outline: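 NADPH consumption followed by fluorescence at 340/450 nm, t=0 and after 15 min at room temperature. Reaction started with cumene hydroperoxide (0.5 mM final) after 30 min compound–GPX4 preincubation; final 200 nM GPX4, 100 nM GR, 1 mM GSH, 0.5 mM NADPH.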
# Sequence of Phospholipid hydroperoxide glutathione peroxidase GPX4 (Homo sapiens) (P36969 whole entry, looked up): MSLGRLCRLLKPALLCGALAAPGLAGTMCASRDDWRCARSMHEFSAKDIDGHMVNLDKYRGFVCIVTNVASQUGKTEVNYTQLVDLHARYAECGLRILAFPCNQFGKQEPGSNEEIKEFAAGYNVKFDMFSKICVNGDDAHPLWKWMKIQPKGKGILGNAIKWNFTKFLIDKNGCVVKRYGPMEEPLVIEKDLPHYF
structure (smiles),measurement,setting,value
C1=CCOCc2cc(ccc2OCCN2CCCC2)Nc2nccc(n2)-c2cccc(c2)OCC1,Potency,[1],3320 nM (active)
same,Potency,[2],2350 nM (active)
same,Potency,[3],2640 nM (active)
same,Potency,[4],3320 nM (active)
same,Potency,[5],1660 nM (active)
same,Potency,[6],1870 nM (active)
same,Potency,[7],2090 nM (active)
same,Potency,[8],1870 nM (active)
O=C(C=Cc1c(C(=O)O)[nH]c2cc(Cl)cc(Cl)c12)Nc1ccccc1,Potency,[2],inactive
same,Potency,[3],inactive
same,Potency,[4],inactive
same,Potency,[5],inactive
same,Potency,[6],inactive
same,Potency,[7],inactive
same,Potency,[8],inactive
Cc1cc(Nc2cc(N3CCN(C)CC3)nc(C=Cc3ccccc3)n2)n[nH]1,Potency,[2],3820 nM (active)
same,Potency,[3],38200 nM (active)
same,Potency,[5],4290 nM (active)
same,Potency,[6],13600 nM (active)
same,Potency,[7],12100 nM (active)
C[C@H]1C[C@@H]2[C@@H]([C@@H](O)C[C@@]3(C)[C@H]2CC[C@]3(O)C(=O)CO)[C@@]2(C)C=CC(=O)C=C12,Potency,[1],inactive
same,Potency,[2],inactive
same,Potency,[3],inactive
same,Potency,[4],inactive
same,Potency,[7],inactive
Cc1cccc(C=NNc2cc(N3CCOCC3)nc(OCCc3ccccn3)n2)c1,Potency,[1],4690 nM (active)
same,Potency,[2],1320 nM (active)
same,Potency,[7],469 nM (active)
O=C(C=Cc1cccc(S(=O)(=O)Nc2ccccc2)c1)NO,Potency,[1],1520 nM (active)
same,Potency,[2],1710 nM (active)
same,Potency,[4],855 nM (active)
same,Potency,[5],960 nM (active)
same,Potency,[7],2410 nM (active)
same,Potency,[8],1080 nM (active)
O=C(C=Cc1cccnc1)NCCCCC1CCN(C(=O)c2ccccc2)CC1,Potency,[8],14.8 nM (active)
CN(C)CC=CC(=O)Nc1cc2c(Nc3ccc(F)c(Cl)c3)ncnc2cc1O[C@H]1CCOC1,Potency,[2],3720 nM (active)
same,Potency,[3],16600 nM (active)
same,Potency,[4],935 nM (active)
same,Potency,[5],18700 nM (active)
same,Potency,[6],5260 nM (active)
same,Potency,[7],2640 nM (active)
same,Potency,[8],3720 nM (active)
CCC[C@H](NC(=O)C(C#N)=Cc1cccc(Br)n1)c1ccccc1,Potency,[1],2640 nM (active)
same,Potency,[2],1320 nM (active)
same,Potency,[3],2960 nM (active)
same,Potency,[5],4180 nM (active)
same,Potency,[7],6620 nM (active)
O=C(O)CO.[NH2-].[NH2-].[Pt+2],Potency,[3],inactive
same,Potency,[4],inactive
same,Potency,[5],inactive
same,Potency,[7],inactive
same,Potency,[8],inactive
CCOc1cc2ncc(C#N)c(Nc3ccc(F)c(Cl)c3)c2cc1NC(=O)C=CCN(C)C,Potency,[1],7430 nM (active)
same,Potency,[2],6620 nM (active)
same,Potency,[3],5900 nM (active)
same,Potency,[5],1660 nM (active)
Cc1[nH]c2ccccc2c1CCNCc1ccc(C=CC(=O)NO)cc1,Potency,[1],46.9 nM (active)
same,Potency,[2],52.6 nM (active)
same,Potency,[3],148 nM (active)
same,Potency,[5],41.8 nM (active)
same,Potency,[8],52.6 nM (active)
Cc1cc(N2CCOCC2)cc2[nH]c(-c3c(NC[C@@H](O)c4cccc(Cl)c4)cc[nH]c3=O)nc12,Potency,[9],inactive
same,Potency,[10],1680 nM (active)
same,Potency,[11],inactive
same,Potency,[12],inactive
same,Potency,[1],23500 nM (active)
same,Potency,[2],66.2 nM (active)
same,Potency,[3],235 nM (active)
same,Potency,[4],526 nM (active)
same,Potency,[5],5260 nM (active)
same,Potency,[7],418 nM (active)
same,Potency,[8],52.6 nM (active)
CC[C@H]1CN2CCc3cc(OC)c(OC)cc3[C@H]2C[C@@H]1C[C@@H]1NCCc2cc(OC)c(OC)cc21,Potency,[1],372 nM (active)
same,Potency,[2],166 nM (active)
same,Potency,[3],187 nM (active)
same,Potency,[5],187 nM (active)
same,Potency,[6],296 nM (active)
same,Potency,[7],235 nM (active)
same,Potency,[8],187 nM (active)
COc1cc2ncnc(Nc3ccc(F)c(Cl)c3)c2cc1NC(=O)C=CCN1CCCCC1,Potency,[1],26400 nM (active)
same,Potency,[2],5260 nM (active)
same,Potency,[3],20900 nM (active)
same,Potency,[4],2960 nM (active)
same,Potency,[5],23500 nM (active)
same,Potency,[8],8330 nM (active)
CC1(C)O[C@@H]2C[C@@H]3[C@H]4C[C@@H](F)C5=CC(=O)C=C[C@]5(C)[C@@]4(F)[C@@H](O)C[C@]3(C)[C@]2(C(=O)CO)O1,Potency,[1],inactive
same,Potency,[2],inactive
same,Potency,[3],inactive
same,Potency,[5],7.4 nM (active)
Nc1ccn([C@@H]2O[C@H](CO)[C@H](O)C2(F)F)c(=O)n1,Potency,[2],41.8 nM (active)
same,Potency,[4],59 nM (active)
same,Potency,[5],105 nM (active)
same,Potency,[6],296 nM (active)
same,Potency,[7],469 nM (active)
same,Potency,[8],83.3 nM (active)
COc1cc(=C2C=c3ccccc3=N2)[nH]c1=Cc1[nH]c(C)cc1C,Potency,[2],1870 nM (active)
same,Potency,[5],1050 nM (active)
same,Potency,[7],7430 nM (active)
CCC(=C(c1ccccc1)c1ccc(OCCN(C)C)cc1)c1ccccc1,Potency,[2],23500 nM (active)
same,Potency,[4],18700 nM (active)
same,Potency,[8],18700 nM (active)
COC(=O)[C@]12CCC(C)(C)C[C@@H]1[C@@H]1C(=O)C=C3[C@@]4(C)C=C(C#N)C(=O)C(C)(C)[C@@H]4CC[C@@]3(C)[C@]1(C)CC2,Potency,[2],235 nM (active)
same,Potency,[3],418 nM (active)
same,Potency,[4],469 nM (active)
same,Potency,[5],469 nM (active)
same,Potency,[6],662 nM (active)
same,Potency,[7],526 nM (active)
same,Potency,[8],662 nM (active)
CC1=C(CO)C(=O)O[C@@H]([C@@H](C)[C@H]2CC[C@H]3[C@@H]4C[C@H]5O[C@]56[C@@H](O)C=CC(=O)[C@]6(C)[C@@H]4CC[C@]23C)C1,Potency,[1],372 nM (active)
same,Potency,[2],148 nM (active)
same,Potency,[3],235 nM (active)
same,Potency,[5],166 nM (active)
same,Potency,[6],inactive
same,Potency,[8],inactive
CCCCc1nc2cc(C=CC(=O)NO)ccc2n1CCN(CC)CC,Potency,[1],83.3 nM (active)
same,Potency,[2],469 nM (active)
same,Potency,[5],148 nM (active)
CC1(C)OC2=C(C(=O)c3ccccc3C2=O)[C@H](NCc2ccccc2)[C@H]1O,Potency,[2],2090 nM (active)
same,Potency,[3],2350 nM (active)
same,Potency,[4],662 nM (active)
same,Potency,[5],5260 nM (active)
same,Potency,[6],4180 nM (active)
same,Potency,[7],1480 nM (active)
same,Potency,[8],2350 nM (active)
COc1c(N2C[C@@H]3CCCN[C@H]3C2)c(F)cc2c(=O)c(C(=O)O)cn(C3CC3)c12,Potency,[13],18000 nM (active)
same,Potency,[2],inactive
same,Potency,[5],37200 nM (active)
same,Potency,[7],inactive
CC(NCc1ccc2c(c1)nc(NC(=O)c1ccc(-c3cn[nH]c3)s1)n2CC(C)(C)O)C(C)(C)C (centres undefined),Potency,[1],372 nM (active)
same,Potency,[2],83.3 nM (active)
same,Potency,[4],166 nM (active)
same,Potency,[5],418 nM (active)
same,Potency,[6],296 nM (active)
same,Potency,[7],264 nM (active)
same,Potency,[8],235 nM (active)
CCC1=C[C@@H]2CN(C1)Cc1c([nH]c3ccccc13)[C@@](C(=O)OC)(c1cc3c(cc1OC)N(C)[C@@H]1[C@@](O)(C(=O)OC)[C@H](OC(C)=O)[C@]4(CC)C=CCN5CC[C@]31[C@@H]54)C2,Potency,[1],4.7 nM (active)
same,Potency,[2],23.5 nM (active)
same,Potency,[3],1050 nM (active)
same,Potency,[4],52.6 nM (active)
same,Potency,[5],5.3 nM (active)
same,Potency,[6],7.4 nM (active)
same,Potency,[8],8.3 nM (active)
COc1ccc(C=Cc2cc(OC)c(OC)c(OC)c2)cc1O,Potency,[1],inactive
same,Potency,[2],inactive
same,Potency,[4],inactive
same,Potency,[5],inactive
same,Potency,[6],inactive
same,Potency,[7],inactive
same,Potency,[8],inactive
CC=CC1=C(C(=O)O)N2C(=O)[C@H](NC(=O)[C@H](N)c3ccc(O)cc3)[C@@H]2SC1,Potency,[1],inactive
same,Potency,[2],inactive
same,Potency,[3],inactive
same,Potency,[4],8330 nM (active)
same,Potency,[5],inactive
same,Potency,[7],14800 nM (active)
same,Potency,[8],inactive
CC=C1NC(=O)[C@H]2CSSCCC=C[C@H](CC(=O)N[C@H](C(C)C)C(=O)N2)OC(=O)[C@H](C(C)C)NC1=O,Potency,[1],10.5 nM (active)
same,Potency,[2],16.6 nM (active)
same,Potency,[4],14.8 nM (active)
same,Potency,[5],26.4 nM (active)
same,Potency,[6],11.8 nM (active)
same,Potency,[7],26.4 nM (active)
same,Potency,[8],7.4 nM (active)
CC(C)(C)NC(=O)[C@H]1CN(Cc2cccnc2)CCN1C[C@@H](O)C[C@@H](Cc1ccccc1)C(=O)N[C@H]1c2ccccc2C[C@H]1O,Potency,[6],inactive
